Source: the supplement of paper PMC7156485
± gives the standard deviation of the averaged measurements.

Each compound was assayed on TDF (assay: cell number relative to DMSO (% of DMSO); higher = more cells (less growth inhibition / toxicity)). Settings: concentration: 10 µM; 24 h.
How it was run: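 Treatment: HCC1569 and TDF cells, 800 per well in 384-well plates with RPMI and 10% FBS, were given compounds at 10 µM for 24 h at 37 °C, in triplicate. Readout: after 3.7% formaldehyde fixation, cells were stained with a rabbit anti-H1.0 antibody, an AlexaFluor 647 secondary and DAPI. Reported values are H1.0 nuclear intensity or cell number as percent of the plate control, taken as the median of replicates, with positional smoothing for HCC1569.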
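Also: TDF denotes transformed human dermal fibroblasts of mesenchymal origin.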

Compound	cell number
O.Oc1cc(O)c2c(c1)OC(c1ccc(O)c(O)c1)C(O)C2 (single isomer, unassigned; (+)) [(+)-Catechin Hydrate]	110
Nc1c(C(=O)O)c2nc3c(C(=O)O)cccc3oc-2cc1=O [2-amino-3-oxo-3H-phenoxazine-1,9-dicarboxylic acid]	88.1
C=C1CCC(O)CC1=CC=C1CCCC2(C)C1CCC2C(C)CCC(O)C(C)(C)O [24(R),25-Dihydroxyvitamin D3]	98.9
CCCCCC(O)C=CC=CCC=CCCCCC(=O)O (stereo not given)	97.9
C=CC1CN2CCC1CC2C(O)c1ccnc2ccc(OC)cc12.C=CC1CN2CCC1CC2C(O)c1ccnc2ccc(OC)cc12.O=S(=O)(O)O (stereo not given) [Quinine sulfate]	97.8
Cc1ccccc1C=CC1=NCCN1.O=C(O)C(=O)O [Metrazoline oxalate]	81
O=C(C=CC=Cc1ccc2c(c1)OCO2)N1CCCCC1 [Piperine]	97
Fc1ccc(Cl)cc1-c1nc(Nc2ccncc2)c2nccnc2n1	91.6
CSc1cccc(Nc2ncc3cc(-c4c(Cl)cccc4Cl)c(=O)n(C)c3n2)c1	6.26
Cl.Cl.Nc1nccc(-c2c(-c3ccc(F)cc3)ncn2C2CCCCC2)n1	92.2
CCCCOC(=O)NC(=O)C1c2ccccc2Oc2ccccc21 [butyl 9H-xanthen-9-ylcarbonylcarbamate]	106
Cl.NC(N)=NC(N)=Nc1cccc(Cl)c1 [1-(m-Chlorophenyl)-biguanide hydrochloride]	97.2
CCCCCC=CCC(O)C=Cc1cccc(CC(O)CCCCO)n1 (stereo not given)	108 ± 4.7
O=C(O)CP(=O)(O)O [Phosphonoacetic acid]	109
O=C1C(=Cc2ccc(O)c(O)c2)Oc2c1ccc(OC1OC(CO)C(O)C(O)C1O)c2O (stereo not given) [Maritimein]	94.8
Cl.O=C(NCCCCN1CCN(c2cccc(Cl)c2Cl)CC1)c1ccc2c(c1)Cc1ccccc1-2	98.2
O=C(NOCC1CC1)c1ccc(F)c(F)c1Nc1ccc(I)cc1Cl	71
Cl.O.O=C(O)CN(CCN(CC(=O)O)Cc1ccccc1O)Cc1ccccc1O	98.8
C[C@@H](Oc1cc(-c2cnn(C3CCNCC3)c2)cnc1N)c1c(Cl)ccc(F)c1Cl	36.3
O=C(Cc1ccc(Cl)c(Cl)c1)OCCN1CCCC1.O=C(O)C(=O)O [AC 915 oxalate]	105

Compound	cell number
CCCCCCCCC=CCCCCCCCC(=O)NCCO [N-Oleoylethanolamine]	108
CC(Cc1ccccc1)(NC(=O)CN)c1ccccc1.Cl (stereo not given)	107
COc1cccc(OC)c1OCCNCC1CSc2ccccc2O1.Cl (stereo not given) [Benoxathian hydrochloride]	108
O=c1c(O)c(-c2ccc(O)cc2O)oc2cc(O)cc(O)c12 [Morine]	109
CC(C)(C)NCC(O)c1ccc(O)c(CO)c1.CC(C)(C)NCC(O)c1ccc(O)c(CO)c1.O=S(=O)(O)O (stereo not given) [Albuterol hemisulfate]	103
Nc1nc(N)nc(-c2cc(Cl)ccc2Cl)n1 [Irsogladine]	105
COc1cc(C2Oc3cc(C4Oc5cc(O)cc(O)c5C(=O)C4O)ccc3OC2CO)ccc1O (stereo not given) [Silymarin]	93.6
CN(C)CCCOc1nn(Cc2ccccc2)c2ccccc12 [Benzydamine]	83.7
COc1cc2c3cc1Oc1cc(ccc1O)CC1c4c(cc(OC)c(O)c4Oc4ccc(cc4)CC3N(C)CC2)CC[N+]1(C)C.Cl.[Cl-] (single isomer, unassigned; (+)) [(+)-Tubocuraraine chloride]	109
N#Cc1cnc2cnc(NCc3cccnc3)cc2c1Nc1ccc(F)c(Cl)c1 [Tpl2 Kinase Inhibitor]	74.3
COc1cc2c(cc1OC)-c1cc(=Nc3c(C)cc(C)cc3C)n(C)c(=O)n1CC2.Cl [Trequinsin.HCl]	107
Cn1c(=O)c2[nH]cnc2n(C)c1=O [Theophylline]	95.5
Cl.Cl.Fc1ccc(C(c2ccc(F)cc2)N2CCN(CC=Cc3ccccc3)CC2)cc1 [Flunarizine.2HCl]	105
NS(=O)(=O)c1cccc2c1c([N+](=O)[O-])cc1nc([O-])c([O-])nc12.[Na+].[Na+] [NBQX disodium]	103
COc1cc(CCC(C)=O)ccc1O [Vannilylacetone]	90.8
COc1ccc(Cl)cc1C(=O)NCCc1ccc(S(=O)(=O)NC(=O)NC2CCCCC2)cc1 [Glibenclamide]	105
Cl.NOCC(=O)O.NOCC(=O)O [O-(Carboxymethyl)hydroxylamine hemihydrochloride]	97.9
O=c1cc(-c2ccc(O)cc2)oc2c(C3OC(CO)C(O)C(O)C3O)c(O)cc(O)c12 (stereo not given) [Vitexin]	100
CCOC(=O)C(CCc1ccccc1)NC(C)C(=O)N1Cc2ccccc2CC1C(=O)O (stereo not given) [Quinapril]	101
Cc1cc2cc3c(C)cc(=O)oc3c(C)c2o1 [4,5',8-Trimethylpsoralen]	102
